# Screens (PubChem)
# Compounds with a hit are over-represented: about 31% of the library has one in this group of screens.
# CYP2C19 inhib: inhibitors of human CYP2C19; CYP2C19 Supersomes, luciferin-H EGE luminescence, 30 min; P33261; inhibition, % at 5 µM; 96,000 tested, 21% active; AID 778;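 active = CYP2C19 inhibition above a set limit at 5 µM in the primary screen, cut at about 50% in these data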;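 note: plate controls were negative control wells for no effect and 2.5 mM tranylcypromine positive control for full effect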
# PLAP activator: activators of human placental alkaline phosphatase; 96,000 tested, 1.2% active; AID 696; purified PLAP enzyme, luminescent substrate read-out; active compounds read high; activation fold at 20 µM; in the data active = activation fold above about 2
# CYP2C9 activ: activators of human CYP2C9; P11712; recombinant CYP2C9, luciferin-H conversion, luminescence; active compounds read high; factor 1 = untreated enzyme, 0 = blocked; activation factor at 5 µM; 96,000 tested, 1.4% active; AID 1024;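 active = activation factor of 2 or more for CYP2C9 at a 5 µM dose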;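 note: 0 = sulfaphenazole-blocked wells and 1 = vehicle-only wells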
# Target sequence (P11712 whole entry, looked up): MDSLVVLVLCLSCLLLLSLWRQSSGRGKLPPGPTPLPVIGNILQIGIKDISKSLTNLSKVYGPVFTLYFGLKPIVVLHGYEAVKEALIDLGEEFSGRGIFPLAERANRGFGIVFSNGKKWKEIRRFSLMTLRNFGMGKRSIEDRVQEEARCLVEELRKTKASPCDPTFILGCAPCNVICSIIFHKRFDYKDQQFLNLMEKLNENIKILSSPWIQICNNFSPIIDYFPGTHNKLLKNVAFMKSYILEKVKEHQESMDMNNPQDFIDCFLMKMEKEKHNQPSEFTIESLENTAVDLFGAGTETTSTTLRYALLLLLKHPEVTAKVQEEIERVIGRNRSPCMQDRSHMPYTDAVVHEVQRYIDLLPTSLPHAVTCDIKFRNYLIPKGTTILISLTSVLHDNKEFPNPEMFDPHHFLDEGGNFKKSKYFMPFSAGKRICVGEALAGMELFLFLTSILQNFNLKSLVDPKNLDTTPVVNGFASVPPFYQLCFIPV
# CYP2C9 inh: blocks human cytochrome P450 2C9; P11712; CYP2C9 Supersomes, luciferin-H conversion, luminescence; 96,000 tested, 20% active; inhibition, % at 5 µM;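 active = blocking of liver enzyme CYP2C9 beyond about 50% at 5 µM, limit read from the data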
# CYP2C19 activ: increases human CYP2C19 enzyme activity; P33261; activation factor at 5 µM; recombinant CYP2C19, luciferin-H EGE luminescence; active compounds read high; 0 = fully inhibited enzyme, 1 = untreated enzyme; 96,000 tested, under 10 active;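 active = activation factor of at least 2 at 5 µM in the primary screen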;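 note: 0 = wells with 2.5 mM tranylcypromine and 1 = vehicle-only wells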
# Active calls of the source: *.
SMILES,CYP2C19 inhib,PLAP activator,CYP2C9 activ,CYP2C9 inh,CYP2C19 activ
COC(=O)C1(O)CC(CC(C)C)=NN1C(=O)c1ccccc1 (stereo not drawn),17,1.3,0.9,7,0.8
O=C(C(c1ccccc1)c1ccccc1)N1CCN(Cc2ccncc2)CC1,44,1.1,0.1,88*,0.6
Cc1cc(C)nc(SCSc2nc(C)cc(C)n2)n1,28,1.1,0.9,14,0.7
O=C(c1cccc(F)c1)N1CCN(CC2CC3C=CC2C3)CC1 (stereo not drawn),90*,1.5,0.7,32,0.1
CC(OC(=O)CCc1nc2ccccc2[nH]c1=O)C(=O)c1ccccc1 (stereo not drawn),96*,1,0.3,67*,0
Cc1nc2c3ccccc3nc(SCC(=O)N3CC(C)CC(C)C3)n2n1 (stereo not drawn),54*,1.4,0.8,23,0.5
O=C1C2ON(c3ccccc3)C(c3cccnc3)C2C(=O)N1c1ccccc1 (stereo not drawn),-1,0.9,1,-2,1
CCOC(=O)N1CCN(C(=O)COc2ccc(Cl)cc2)CC1,38,0.9,1.1,-13,0.6
COc1cc(NC(=O)Cn2nnc(-c3ccccc3N)n2)cc(OC)c1,40,0.8,0.5,54*,0.6
COCCNC(=O)Cn1c(=O)n(C)c2ccccc21,-3,0.9,1,3,1
COc1ccc(S(=O)(=O)N2C3CCC2CC(NC(=O)C2CC2)C3)cc1 (stereo not drawn),18,1,1,4,0.8
COC(=O)NCC1(C)CC(NC(=O)OC)CC(C)(C)C1 (stereo not drawn),77*,1.1,1.2,-17,0.2
Cc1cc(NC(=O)Cn2nc3c(cc2=O)CCCC3)ccc1Br,88*,1.3,0.6,39,0.1
CCCCNC(=O)Nc1ccccn1,16,1.1,0.7,30,0.8
Cc1ccc(C(C(=O)NC2CCCC2)N(C(=O)Cc2cccs2)c2ccc(C)c(C)c2)o1 (stereo not drawn),10,1.1,1,-5,0.9
O=C(COc1ncnc2ccc(Br)cc12)NCc1ccc2c(c1)OCO2,-5,0.9,0.8,18,1.1
Cc1cc(C)c(C)c(OCC(=O)NCC2CCCO2)c1 (stereo not drawn),63*,1.2,1.6,-57,0.4
COC(=O)CC(NC(=O)c1ccco1)c1ccc(C(C)C)cc1 (stereo not drawn),30,0.9,0.8,23,0.7
CC1(C)CC(=O)c2c(oc3cc(O)c(O)cc23)C1,2,0.9,3.2*,-216,1
Cc1cc(NCCCN2CCOCC2)n2ncc(-c3ccccc3)c2n1,41,0.1,0.1,88*,0.6
CN(C)S(=O)(=O)c1cccc(COC(=O)C2=COCCO2)c1,46,1.1,0.6,38,0.5
COC(=O)C(C)Oc1ccc(-c2nccc(-c3cccs3)n2)cc1 (stereo not drawn),32,1.4,0.4,65*,0.7
CCc1ccc(C2NC(=S)NC3=C2C(=O)N(c2ccccc2OC)C(c2ccc(CC)cc2)N3)cc1 (stereo not drawn),4,1.9,0.9,6,1
COc1cc(SC)ccc1C(=O)OC1CCOC1=O (stereo not drawn),35,1.2,1,-2,0.6
COc1ccc(NC(=O)CCN2CCC(C)CC2)cc1,8,0.8,0.9,7,0.9
SMILES,CYP2C19 inhib,PLAP activator,CYP2C9 activ,CYP2C9 inh,CYP2C19 activ
Cc1ccc(C)n1-c1ccc(N2CCOCC2)nc1,17,1.1,0.9,9,0.8
CNC(=S)NNC(=O)Cc1ccc(OC)c(OC)c1,-20,2.1*,1.2,-20,1.2
CCOC(=O)C1CCN(CC(=O)Nc2c(C(=O)OC)[nH]c3cccc(Cl)c23)CC1,23,1.6,0.8,19,0.8
O=C(Oc1ccc(=O)n(-c2ccccc2)n1)c1cccc(Cl)c1,16,1.1,0.9,7,0.8
CN(C1CCCCC1)S(=O)(=O)c1ccc(NC(=O)C2CCCCC2C(=O)O)cc1 (stereo not drawn),12,1.4,1,1,0.9
O=C(NCCCN1CCCC1=O)c1ccccc1NS(=O)(=O)c1ccc(Br)cc1,35,1.5,0.2,80*,0.7
COC(=O)c1ccccc1NC(=O)Cn1c(CCC(=O)O)ccc1-c1cccs1,53*,1.6,0.7,33,0.5
CC(C)CC(c1nnnn1Cc1ccccc1)N1CCN(C(=O)c2ccco2)CC1 (stereo not drawn),87*,1.6,0.3,65*,0.1
